In the library only some 21% were active in any assay of this set; here they are far more common.
DT40 TDP1 no CPT: qHTS for Inhibitors of human tyrosyl-DNA phosphodiesterase 1 (TDP1): qHTS in cells in absence of CPT; DT40 Tdp1-/- hTDP1 cells, no CPT, ATP luminescence, 48 h; Potency, µM (series often up to 46.2 µM), inactives show at the highest dose activity change, negative = growth inhibition, most hits filed as inhibitors; 420,000 compounds, 15% hits; AID 686978, 2013; further: potency means the concentration at half of the fitted maximal effect; nearly all actives have a fitted effect of over 55% in size
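A cellular qHTS used chicken DT40 cells lacking endogenous Tdp1 but carrying stably transfected human TDP1. Compounds were applied without camptothecin, and cell growth kinetics were judged by ATP-dependent luminescence after ≥48 hr.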
ELG1 DNA repair: ELG1-dependent DNA repair inhibition; HEK293T ELG1-luciferase reporter, luminescence, 16 h; DNA damage induced by 5-fluorouridine; Potency, µM (titrated, usually from 46.1 µM), without a hit: top-dose activity change, negative = inhibition, actives largely listed as inhibitors; 330,000 compounds, 2.3% hits; further: potency means the concentration at half of the fitted maximal effect; nearly all actives have a fitted effect of over 55% in size
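Luminescence from the luciferase reporter, measured 30 min after ONE-Glo reagent at room temperature, was the read-out. Beforehand, 2,000 cells per well were exposed for 16 hr at 37 °C to 5-fluorouridine together with compound or vehicle.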
VP16 counter: inhibits Gal4-VP16 luciferase reporter, ROR gamma counter-screen | Drosophila S2 Gal4-VP16 UAS-luciferase, luminescence, 20 h | 310,000 compounds, 3.5% hits | Potency, µM (titrated, usually from 53.6 µM), for inactives: at the top dose activity, negative = inhibition, actives largely listed as inhibitors;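 further: Gal4-VP16 expression switched on by copper sulfate through the metallothionein promoter; potency means the concentration at half of the fitted maximal effect; nearly all actives have a fitted effect of over 50% in size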
RORgamma inh: ROR gamma (mouse) transcription inhibition | Drosophila S2 Gal4-RORgamma UAS-luciferase reporter, 20 h | Potency, µM (titrated, usually from 53.6 µM), for inactives: at the highest dose activity change, negative = inhibition, hits mostly inhibitors | 310,000 compounds, 5.4% hits | AID 2551; further: potency means the concentration at half of the fitted maximal effect; nearly all actives have a fitted effect of over 60% in size
Target sequence (P51450 whole entry, looked up, the tested form may be a part): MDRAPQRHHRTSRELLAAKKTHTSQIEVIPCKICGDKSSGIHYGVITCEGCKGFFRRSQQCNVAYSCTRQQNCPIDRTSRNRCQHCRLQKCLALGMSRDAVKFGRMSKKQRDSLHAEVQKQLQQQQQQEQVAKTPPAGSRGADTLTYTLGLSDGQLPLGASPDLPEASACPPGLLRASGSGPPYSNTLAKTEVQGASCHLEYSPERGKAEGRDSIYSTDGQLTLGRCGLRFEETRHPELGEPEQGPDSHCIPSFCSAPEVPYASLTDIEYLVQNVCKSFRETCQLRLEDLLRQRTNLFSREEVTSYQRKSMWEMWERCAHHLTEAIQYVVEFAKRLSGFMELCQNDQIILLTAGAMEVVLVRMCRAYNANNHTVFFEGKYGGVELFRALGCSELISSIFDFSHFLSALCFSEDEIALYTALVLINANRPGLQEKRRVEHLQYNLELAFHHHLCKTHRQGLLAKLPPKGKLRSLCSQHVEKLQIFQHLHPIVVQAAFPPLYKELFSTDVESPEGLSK
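Drosophila S2 cells stably expressing Gal4-DBD/mouse RORγ fusion under metallothionein promoter plus UAS-luciferase; compound 1 h, then 700 uM CuSO4 induction for 20 h at ambient temperature; inhibition read as reduced luminescence.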
IL-1B inflam inh: inhibitors of inflammasome signaling (IL-1 beta secretion) | AID 743279 | 360,000 compounds, 4.7% hits | THP-1 LPS/ATP IL-1B secretion, AlphaLISA, 16 h; active compounds read low | activity change, % at 57.5 µM; in the data active means activity change below about -50%; inconclusive means mostly about -30% to -49%
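THP-1 cells pretreated 1 hr with compounds (up to 57.5 uM final), then stimulated with LPS (250 ng/mL final) plus ATP (1.25 mM final); secreted IL-1B measured by AlphaLISA after 16 hr, decreased signal indicating inhibition.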
TDP1 cell CPT: growth inhibition of DT40 Tdp1-/-;hTDP1 cells with camptothecin (screen for TDP1 inhibitors). 420,000 compounds, 12% hits. chicken DT40 Tdp1-/-;hTDP1 cells + 20 nM CPT, ATP luminescence, 48 h. Potency, µM (series often up to 46.2 µM), inactives show top-dose activity change, negative = growth inhibition, most hits filed as inhibitors; further: potency means the concentration at half of the fitted maximal effect; nearly all actives have a fitted effect of over 55% in size
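Chicken DT40 Tdp1-/- cells complemented with human TDP1, 400 cells/well, exposed to compounds plus 20 nM camptothecin for at least 48 h at 37 C; viability read as ATP content by CellTiter-Glo luminescence.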
* marks the source's active call; other numbers are inactive results; u = inconclusive; x = no result shown; [ ] = dose if it differs, or a comment. Unless noted, the call rests on the fitted dose curve; in most records, active means well fitted curve in the direction sought with a large enough effect; inconclusive means small, poorly fitted or top-dose-only effect, or another doubt; inactive means no such curve, though single readings can be large; an effect the other way counts as inactive or inconclusive. On the % scale 0 is the no-effect control and ±100 the full control effect.

SMILES	DT40 TDP1 no CPT	ELG1 DNA repair	VP16 counter	RORgamma inh	IL-1B inflam inh	TDP1 cell CPT
COc1ccc(C=NNC(=O)NN=Cc2ccc(OC)c(OC)c2)cc1OC	21µM*	x	x	x	u	u
CCC(=O)Nc1ccc(NC(=S)NC(=O)/C=C/c2ccco2)cc1	u	-29%	7%	-15%	21	u
Cc1cc(C(C)(C)CC(C)(C)C)ccc1OCCOCC[N+](C)(C)Cc1ccccc1	4.1µM*	-16%	18µM*	u	23	3.7µM*
COc1ccccc1C(=O)Nc1ccc(OCc2cc(=O)n3ccsc3n2)cc1	-16%	x	x	x	x	-22%
CC(CS(=O)(=O)c1ccc2c(c1)NC(=O)CS2)C(=O)N1CCN(c2cccc(Cl)c2)CC1 (stereo not drawn)	u	u	-3%	43%	-25	18µM*
COc1cccc(C(=O)NNS(=O)(=O)c2ccccc2)c1	-18%	x	x	x	12	0%
Cc1ccc(C(=O)NC(=S)Nc2ccccc2N2CCOCC2)cc1C	u	6%	7.9µM*	4.5µM*	-3	26µM*
CCOc1ccc(-n2c(C)nc3cc(C(=O)NCC4CCCO4)ccc32)cc1 (stereo not drawn)	-14%	5%	-6%	-14%	14	-1%
O=C1c2ccccc2S(=O)(=O)c2cc(N3CCN(c4ccccc4)CC3)ccc21	16µM*	x	x	x	9	u
O=C1Nc2cc(C(=O)N3CCOCC3)ccc2S/C1=C\c1ccccc1	23µM*	u	-2%	20%	-24	u
COc1ccc(N2CCN(C(=O)CSc3nnnn3-c3ccc4c(c3)OCCO4)CC2)cc1	u	23µM*	u	u	-59*	u
O=C1c2ccccc2C(c2nnnn2-c2ccc3c(c2)OCCO3)N1Cc1ccc(F)cc1 (stereo not drawn)	u	x	x	x	42	u
Cc1cccc(-c2ccc3c(c2)C2CC3CCN2)c1 (stereo not drawn)	15µM*	x	x	x	0	21µM*
CCCNC(=S)N(Cc1cc2cc(C)ccc2n2nnnc12)CC(C)(C)CN(C)C	u	-1%	x	x	u	u
O=C(Nc1cccc(-c2cccc(F)c2)c1)C1CCN(CC2CCOC2)CC1 (stereo not drawn)	u	-4%	-1%	-8%	u	u
CCc1c(C2(O)CCCCC2)[nH]c2cnccc12	18µM*	5%	x	x	36	u
Cc1cc(=O)n2nc(N(C)CC(=O)NCc3ccccc3C)sc2n1	-5%	x	x	x	x	-29%
Cc1cccc(CCNC(=O)c2cnc3c(C)cccn3c2=O)c1	u	x	x	x	x	-26%
CCC(c1nnnn1-c1ccc2c(c1)OCCO2)N1CCN(c2ccc(OC)cc2)CC1 (stereo not drawn)	u	x	x	x	-7	21µM*
CNC1C(O)C(OC2C(NC(=O)C(O)CN)CC(N)C(OC3OC(CN)C(O)C(O)C3O)C2O)OCC1(C)O (stereo not drawn)	x	x	0%	11%[10 µM]	x	x
N#Cc1ccccc1OCC(=O)OCC(=O)NC1CC1	15%	16%	x	x	0	-5%
COCCn1c(=O)c(-c2cc(F)cc(F)c2)nc2cnc(Oc3ccc(OC)cc3)nc21	u	x	6%	2%	x	-17%
CCOC(=O)c1c(NC(=O)CNCCOC)sc2c1CCCC2	12µM*	-11%	1.6µM*	1.3µM*	-1	u
Cc1ccc(NC(=O)CN(C)C(=O)Cc2ccc(Cl)c(Cl)c2)cc1	u	-9%	26%	u	-9	29µM*
CCC1(c2ccc(Cl)cc2)NC(=S)N(c2ccc(C)c(C)c2)N1 (stereo not drawn)	-29%	12%	-5%	u	22	5%
SMILES	DT40 TDP1 no CPT	ELG1 DNA repair	VP16 counter	RORgamma inh	IL-1B inflam inh	TDP1 cell CPT
Cc1oc2ncn(CC(C)C)c(=O)c2c1C(=O)NC(C)c1ccccc1 (stereo not drawn)	21µM*	x	x	x	x	21µM*
COc1cccc(OC)c1-c1nn2c(-c3ccccc3Cl)nnc2s1	-23%	-7%	-9%	1%	u	0%
O=C(CCSc1nc(-c2ccc3c(c2)OCO3)cc(C(F)(F)F)n1)NCc1ccco1	u	u	1%	-38%	-19	u
CS(=O)(=O)c1nc(S(=O)(=O)c2ccc(Cl)cc2)c(NCCN2CCOCC2)s1	20%	16%	1%	3%	-52*	-11%
CCN1CCN(c2ncc3c(n2)CC(c2cc(OC)c(OC)c(OC)c2)CC3=O)CC1 (stereo not drawn)	3.3µM*	-7%	-19%	19%	26	4.6µM*
CC(C)(C)C1CCC(OC(=O)C[N+]2(C)CCCCC2)CC1 (stereo not drawn)	10µM*	u	-1%	0%	-6	u
CCCN1C(=O)c2ccccc2NC1c1ccc(OC)c(COc2cccc(C)c2C)c1 (stereo not drawn)	16µM*	x	x	x	x	u
CCOc1ccc(CCNC(c2nnc(-c3ccccc3)o2)c2ccccc2Cl)cc1OCC (stereo not drawn)	15µM*	x	x	x	x	15µM*
O=C(CSc1nc(-c2ccccc2)no1)N1CCN(c2ccccc2F)CC1	-13%	x	x	x	x	-28%
O=C(c1cnn2c1NC(c1ccc(Br)cc1)CC2C(F)(F)F)N1CCN2CCCC2C1 (stereo not drawn)	u	-2%	-11%	19%	-7	18µM*
Cn1c(-c2ccccc2)cc2onc(-c3ccccc3)c2c1=O	21µM*	u	x	x	-8	15µM*
COc1ccc(-c2ccc3nnc(SCC(N)=O)n3n2)cc1	0%	17%	2%	3%	-6	-11%
Cc1cc(C)nc(Nc2nc3ccccc3o2)n1	u	u	-1%	-7%	-76*	-3%
O=C(Nc1nc2cc3c(cc2s1)OCCO3)c1cccc(N2C(=O)CCC2=O)c1	u	u	u	-38%	-22	-3%
Cc1ccc(NC(=O)c2nc(-c3ccncc3)no2)c(Cl)c1	-1%	x	x	x	x	-11%
Cc1cc(C)n(CC(=O)Nc2cccc(C(F)(F)F)c2)n1	-28%	15%	3%[10 µM]	-15%	-11	-7%
CCOC(=O)C1=CNS(=O)(=O)NC1c1ccc(OC(C)=O)cc1 (stereo not drawn)	-17%	6%	x	x	12	-11%
CC1CN(C(=O)CCC(=O)NCc2cccs2)c2ccccc2O1 (stereo not drawn)	4%	x	x	x	x	2%
Cc1ccc(CNC(=O)c2cc(Sc3ccc(F)cc3F)nc3ccccc23)cc1	-23%	x	x	x	x	-27%
CCOc1ccc(NC(=O)CN(C)C(=O)CCN2C(=O)C3CC=CCC3C2=O)cc1OCC (stereo not drawn)	8%	-12%	x	x	-15	-20%

Source: PubChem BioAssay (National Center for Advancing Translational Sciences (NCATS))
